Measurements taken from PubChem BioAssay.
For part of these data: Entries with a potency or affinity are not part of this list. Calls of active or inactive are those of the source. Unless noted, the rule behind the calls is not given here.

Key:
[1] = antimalarial activity against Dd2 strain (AID 2302;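 active = growth inhibition above 50% at the single 2 µM test dose, taken to imply half-maximal potency below 2 µM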;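 note: 0% = DMSO untreated growth and 100% = chloroquine plus artemisinin killed control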); settings: P. falciparum Dd2 in RBCs, LDH growth readout, 72 h; at 2 µM; stronger effect = higher value
[2] = HepG2 cytotoxicity, primary screen, cytotoxicity control for P. falciparum antimalarial project, cell-based, ATP luminescence (AID 2303;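 active = inhibition above 50%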;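 note: 0% = DMSO wells and 100% = digitonin-killed cells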); settings: HepG2 viability, 24-48 h, at 10 µM, stronger effect = higher value
[3] = target: L-lactate dehydrogenase (Plasmodium falciparum (isolate CDC / Honduras)) (UniProt Q27743); test: PfLDH activity inhibition – cell lysate, 3D7 strain, counter-screen for P. falciparum growth inhibition project (AID 2304);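 note: 0% = vehicle and 100% = reference inhibitor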; settings: P. falciparum 3D7 crude extract, LDH APAD/NBT absorbance; at 2 µM; stronger effect = higher value
L-lactate dehydrogenase (Plasmodium falciparum (isolate CDC / Honduras)), sequence (Q27743 whole entry, looked up): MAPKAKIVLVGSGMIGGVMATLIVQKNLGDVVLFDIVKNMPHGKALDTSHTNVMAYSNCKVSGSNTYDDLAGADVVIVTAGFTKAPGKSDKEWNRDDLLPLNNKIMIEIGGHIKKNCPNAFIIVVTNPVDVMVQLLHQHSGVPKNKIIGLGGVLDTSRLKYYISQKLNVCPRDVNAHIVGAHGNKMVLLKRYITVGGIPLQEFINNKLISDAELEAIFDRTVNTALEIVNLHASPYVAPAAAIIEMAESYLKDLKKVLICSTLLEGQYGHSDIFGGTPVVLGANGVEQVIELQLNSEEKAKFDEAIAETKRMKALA

[4] = inhibition of 3D7 malaria parasite growth – strain 3D7 (AID 2306);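 note: 0% = DMSO wells and 100% = chloroquine plus artemisinin control wells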; settings: P. falciparum 3D7 erythrocytic growth, LDH absorbance, 72 h; at 2 µM; stronger effect = higher value
[5] = target: Calcium-dependent protein kinase 1 (Plasmodium falciparum (isolate 3D7)) (UniProt P62344); test: PfCDPK1 kinase inhibitors, biochemical, TCAMS library (AID 1159585; cut-off not given, nearly all actives have IC50 up to about 0.98 µM;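 note: inhibitors leave more ATP so luminescence rises with inhibition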); settings: recombinant PfCDPK1, Kinase-Glo ATP depletion luminescence
Calcium-dependent protein kinase 1 (Plasmodium falciparum (isolate 3D7)), sequence (P62344 whole entry, looked up): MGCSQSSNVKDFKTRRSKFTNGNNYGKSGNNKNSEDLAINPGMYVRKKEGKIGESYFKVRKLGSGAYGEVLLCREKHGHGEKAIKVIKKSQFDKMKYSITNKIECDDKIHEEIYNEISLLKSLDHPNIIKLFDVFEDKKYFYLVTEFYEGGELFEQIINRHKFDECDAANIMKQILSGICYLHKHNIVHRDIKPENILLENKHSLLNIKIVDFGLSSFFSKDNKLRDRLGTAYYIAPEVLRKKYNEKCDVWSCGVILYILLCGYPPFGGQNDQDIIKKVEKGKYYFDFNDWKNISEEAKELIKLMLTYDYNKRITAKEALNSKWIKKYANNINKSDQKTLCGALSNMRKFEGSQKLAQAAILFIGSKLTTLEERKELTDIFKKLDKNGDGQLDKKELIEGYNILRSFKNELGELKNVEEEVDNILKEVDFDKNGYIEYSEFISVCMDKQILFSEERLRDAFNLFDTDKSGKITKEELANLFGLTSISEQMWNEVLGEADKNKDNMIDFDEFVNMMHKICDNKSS

[6] = target: Plasmodium falciparum protein kinase 6 (PK6, PF3D7_1337100) (UniProt Q8IDW1); test: PfPK6 kinase inhibitors, biochemical, TCAMS library (AID 1159586); settings: recombinant PfPK6, Kinase-Glo ATP depletion luminescence
Plasmodium falciparum protein kinase 6 (PK6, PF3D7_1337100), sequence (Q8IDW1 1-305): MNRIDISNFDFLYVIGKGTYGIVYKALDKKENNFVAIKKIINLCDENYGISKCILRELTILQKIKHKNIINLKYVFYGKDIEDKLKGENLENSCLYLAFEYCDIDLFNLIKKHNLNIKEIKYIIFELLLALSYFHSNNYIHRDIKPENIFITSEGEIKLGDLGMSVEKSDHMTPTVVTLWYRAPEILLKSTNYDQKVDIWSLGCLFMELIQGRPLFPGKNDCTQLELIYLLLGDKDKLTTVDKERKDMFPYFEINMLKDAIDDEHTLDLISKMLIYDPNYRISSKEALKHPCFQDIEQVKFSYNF

[7] = target: Protein kinase 7 (PK7), Plasmodium falciparum 3D7 (PF3D7_0213400) (UniProt Q7YTF7); test: inhibition of Plasmodium PK7 catalytic activity – biochemical, TCAMS antimalarial set, Kinase-Glo luminescence (AID 1159587); settings: recombinant PfPK7, Kinase-Glo ATP depletion luminescence
Protein kinase 7 (PK7), Plasmodium falciparum 3D7 (PF3D7_0213400), sequence (Q7YTF7 1-343): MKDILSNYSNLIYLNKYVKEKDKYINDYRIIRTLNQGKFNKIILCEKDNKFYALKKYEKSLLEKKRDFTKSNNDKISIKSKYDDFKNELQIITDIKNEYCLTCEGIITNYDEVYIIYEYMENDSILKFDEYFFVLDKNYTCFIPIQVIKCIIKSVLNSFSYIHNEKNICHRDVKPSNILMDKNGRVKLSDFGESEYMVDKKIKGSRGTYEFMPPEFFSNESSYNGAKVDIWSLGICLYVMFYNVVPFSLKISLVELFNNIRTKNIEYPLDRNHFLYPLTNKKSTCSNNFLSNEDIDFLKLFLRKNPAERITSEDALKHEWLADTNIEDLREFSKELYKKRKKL

[8] = target: Calcium-dependent protein kinase 4 (Plasmodium falciparum (isolate 3D7)) (UniProt Q8IBS5); test: PfCDPK4 kinase inhibitors, biochemical, TCAMS library (AID 1159588; cut-off not given, nearly all actives have IC50 up to about 0.91 µM); settings: recombinant PfCDPK4, Kinase-Glo ATP depletion luminescence
Calcium-dependent protein kinase 4 (Plasmodium falciparum (isolate 3D7)), sequence (Q8IBS5 whole entry, looked up): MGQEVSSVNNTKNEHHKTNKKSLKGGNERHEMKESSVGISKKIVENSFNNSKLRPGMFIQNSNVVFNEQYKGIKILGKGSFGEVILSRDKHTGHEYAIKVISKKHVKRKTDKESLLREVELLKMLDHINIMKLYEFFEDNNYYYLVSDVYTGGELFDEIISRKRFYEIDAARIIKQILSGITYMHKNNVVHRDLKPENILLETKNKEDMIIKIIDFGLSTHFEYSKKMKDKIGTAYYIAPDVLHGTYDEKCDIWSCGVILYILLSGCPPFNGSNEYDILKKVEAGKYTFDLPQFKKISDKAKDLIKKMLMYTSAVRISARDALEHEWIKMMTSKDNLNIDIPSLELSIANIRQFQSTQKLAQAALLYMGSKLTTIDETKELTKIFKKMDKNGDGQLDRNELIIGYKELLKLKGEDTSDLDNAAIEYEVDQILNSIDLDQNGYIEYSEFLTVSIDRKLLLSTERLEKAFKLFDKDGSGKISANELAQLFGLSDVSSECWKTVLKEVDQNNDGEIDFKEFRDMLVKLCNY

CC(C)(C)c1ccc(C(=O)N2CCC3(CC2)C(=O)N(CC(=O)NCC2CCCO2)CN3c2ccccc2)cc1 (configuration not stated)
inactive: inhibition [2] 8% | inhibition [3] 0% | outcome [5] | outcome [6] | outcome [7] | outcome [8]
active: growth inhibition [1] 100% | growth inhibition [4] 100%

Cc1ccccc1C1CCN(c2ncc(C(=O)Nc3ccccc3)cc2Cl)CC1
active: growth inhibition [1] 83% | growth inhibition [4] 83%
inactive: inhibition [2] 29% | inhibition [3] -3% | outcome [5] | outcome [6] | outcome [7] | outcome [8]

N#Cc1ccc(NC(=O)N2CCCN(CCCCCNC(=O)/C=C/c3ccc(Cl)c(Cl)c3)CC2)cc1
inactive: growth inhibition [1] 4% | inhibition [2] 32% | inhibition [3] 0% | outcome [5] | outcome [6] | outcome [7] | outcome [8]
active: growth inhibition [4] 100%

Cc1cc(C)c2[nH]cc(C(=O)O)c(=O)c2c1
inactive: inhibition [2] -1% | inhibition [3] -6% | outcome [5] | outcome [6] | outcome [7] | outcome [8]
active: growth inhibition [1] 60% | growth inhibition [4] 93%

Nc1nccc2ccc(-c3cccnc3)cc12
inactive: inhibition [2] 9% | inhibition [3] 2% | outcome [5] | outcome [6] | outcome [7] | outcome [8]
active: growth inhibition [1] 95% | growth inhibition [4] 97%

Nc1ncc(-c2ccccc2)cc1/C=C/c1cccnc1
active: growth inhibition [4] 91%
inactive: growth inhibition [1] 9% | inhibition [2] 33% | inhibition [3] -2% | outcome [5] | outcome [6] | outcome [7] | outcome [8]

CC(C)Sc1nncc(-c2cnnc(SC(C)C)n2)n1
inactive: inhibition [2] -1% | inhibition [3] 2% | outcome [5] | outcome [6] | outcome [7] | outcome [8]
active: growth inhibition [1] 100% | growth inhibition [4] 101%

O=C(N[C@@H](Cc1ccccc1)C(=O)NCc1cccc2ccccc12)c1ccc(O)c(-c2ccc(Cl)c(Cl)c2)c1
inactive: inhibition [2] -6% | inhibition [3] 4% | outcome [5] | outcome [6] | outcome [7] | outcome [8]
active: growth inhibition [1] 97% | growth inhibition [4] 101%

Cc1cccc(CNc2nc(C)cc(N[C@@H](CC(C)C)C(=O)NCCOc3ccccc3)n2)c1
active: growth inhibition [4] 93%
inactive: growth inhibition [1] 35% | inhibition [2] 15% | inhibition [3] -1% | outcome [5] | outcome [6] | outcome [7] | outcome [8]

Cc1cccc2[nH]c(-c3ccc(-c4cccc(CN5CCN(c6ccc(C#N)cn6)CC5)c4)s3)nc12
active: growth inhibition [4] 85%
inactive: growth inhibition [1] 8% | inhibition [2] 37% | inhibition [3] 2% | outcome [5] | outcome [6] | outcome [7] | outcome [8]

Fc1ccc(-c2csc3ncnc(Cl)c23)cc1
inactive: inhibition [2] 3% | inhibition [3] -1% | outcome [5] | outcome [6] | outcome [7] | outcome [8]
active: growth inhibition [1] 95% | growth inhibition [4] 94%

CC1CN(Cc2ccc(-c3cccc(-c4nc5ccc(F)cc5[nH]4)c3)cc2)CC(C)O1 (configuration not stated)
inactive: growth inhibition [1] 20% | inhibition [2] 28% | inhibition [3] -3% | outcome [5] | outcome [6] | outcome [7] | outcome [8]
active: growth inhibition [4] 93%

CCOc1ccc2nc(N(CCCn3ccnc3)C(=O)C=Cc3cccs3)sc2c1
active: growth inhibition [1] 97% | growth inhibition [4] 97%
inactive: inhibition [2] -1% | inhibition [3] -1% | outcome [5] | outcome [6] | outcome [7] | outcome [8]

Fc1ccc2nc(-c3ccc(-c4ccc(CNCc5ccccc5)cc4)cc3)[nH]c2c1
inactive: inhibition [2] 35% | inhibition [3] -4% | outcome [5] | outcome [6] | outcome [7] | outcome [8]
active: growth inhibition [1] 94% | growth inhibition [4] 101%

c1cncc(CN2CCN(Cc3ccc(-c4ccc(-c5nc6ccccc6[nH]5)s4)cc3)CC2)c1
inactive: growth inhibition [1] 34% | inhibition [2] 32% | inhibition [3] 6% | outcome [5] | outcome [6] | outcome [7] | outcome [8]
active: growth inhibition [4] 97%

Cc1cccc(C)c1C1CCN(C2CCC(NC(=O)/C=C/c3ccccc3)CC2)CC1 (configuration not stated)
inactive: growth inhibition [1] 45% | inhibition [2] 42% | inhibition [3] -1% | outcome [5] | outcome [6] | outcome [7] | outcome [8]
active: growth inhibition [4] 100%

CC(=O)N(Cc1nc(-c2cc(C(F)(F)F)cc(C(F)(F)F)c2)cs1)c1c(C)cccc1C
inactive: inhibition [2] -2% | inhibition [3] 1% | outcome [5] | outcome [6] | outcome [7] | outcome [8]
active: growth inhibition [1] 99% | growth inhibition [4] 100%

O=C(NCc1cccc(C(F)(F)F)c1)c1ccc(-c2nc3cc(F)c(F)cc3[nH]2)cc1
inactive: growth inhibition [1] 7% | inhibition [2] -1% | inhibition [3] 4% | outcome [5] | outcome [6] | outcome [7] | outcome [8]
active: growth inhibition [4] 97%

Fc1ccc2nc(-c3ccc(-c4cccc(CN5CCN(c6ccncc6)CC5)c4)cc3)[nH]c2c1
inactive: inhibition [3] -3% | outcome [5] | outcome [6] | outcome [7] | outcome [8]
active: growth inhibition [1] 101% | inhibition [2] 66% | growth inhibition [4] 100%

CN1CCN(c2cc3c(cc2Cl)CCN3C(=O)Cc2ccc(Cl)c(NC(=O)Nc3cccc([N+](=O)[O-])c3)c2)CC1
active: growth inhibition [1] 51% | growth inhibition [4] 99%
inactive: inhibition [2] -1% | inhibition [3] -7% | outcome [5] | outcome [6] | outcome [7] | outcome [8]

O=C(Nc1cccc(-c2cccc(-c3nc4ccccc4[nH]3)c2)c1)Nc1ccc(F)c(F)c1F
inactive: inhibition [3] -1% | outcome [5] | outcome [6] | outcome [7] | outcome [8]
active: growth inhibition [1] 95% | inhibition [2] 78% | growth inhibition [4] 98%

COc1ccc2nccc(NN=Cc3cccc(Cl)c3)c2c1
active: growth inhibition [1] 99% | growth inhibition [4] 100%
inactive: inhibition [2] 1% | inhibition [3] 3% | outcome [5] | outcome [6] | outcome [7] | outcome [8]

CC(=O)Oc1cc(C)ccc1C1CCN(CCCCNC(=O)c2ccc(NC(=O)c3ccc(Cl)cc3)cc2)CC1
active: growth inhibition [1] 57% | growth inhibition [4] 100%
inactive: inhibition [2] 12% | inhibition [3] -5% | outcome [5] | outcome [6] | outcome [7] | outcome [8]

COc1ccc2nccc([C@@H](O)CN3CCC(NCCOc4cc(C(F)(F)F)ccc4F)CC3)c2c1
active: growth inhibition [1] 83% | growth inhibition [4] 100%
inactive: inhibition [2] 13% | inhibition [3] 2% | outcome [5] | outcome [6] | outcome [7] | outcome [8]

COCCN1CCN(Cc2ccc(-c3ccc(-c4nc5c(C)cccc5[nH]4)s3)cc2)CC1
active: growth inhibition [1] 52% | growth inhibition [4] 95%
inactive: inhibition [2] 32% | inhibition [3] -2% | outcome [5] | outcome [6] | outcome [7] | outcome [8]

CCCC1N=C(N)N=C(N)N1c1ccc(Cl)cc1 (configuration not stated)
active: growth inhibition [4] 96%
inactive: growth inhibition [1] -2% | inhibition [2] 14% | inhibition [3] 5% | outcome [5] | outcome [6] | outcome [7] | outcome [8]

O=C(/C=C/c1ccc(Cl)cc1)NCCCCCN1CCCN(C(=O)Nc2ccc(Cl)c(C(F)(F)F)c2)CC1
active: inhibition [2] 54% | growth inhibition [4] 95%
inactive: growth inhibition [1] 1% | inhibition [3] 1% | outcome [5] | outcome [6] | outcome [7] | outcome [8]

CN1CCN(Cc2nc(-c3ccc4c(Nc5ccc(F)c(O)c5)ccnc4c3)cs2)CC1
active: growth inhibition [1] 100% | growth inhibition [4] 100%
inactive: inhibition [2] 0% | inhibition [3] 7% | outcome [5] | outcome [6] | outcome [7] | outcome [8]

COc1ccc(CC(=O)NC2CCN(c3ccnc4cc(Cl)ccc34)C2)cc1 (configuration not stated)
inactive: inhibition [2] -1% | inhibition [3] -8% | outcome [5] | outcome [6] | outcome [7] | outcome [8]
active: growth inhibition [1] 88% | growth inhibition [4] 101%

OC(CNc1ccnc(Nc2ccc(Cl)cc2)n1)c1ccccc1C(F)(F)F (configuration not stated)
inactive: growth inhibition [1] 28% | inhibition [2] 22% | inhibition [3] 0% | outcome [5] | outcome [6] | outcome [7] | outcome [8]
active: growth inhibition [4] 98%

Oc1ccc(CN2Cc3ccccc3OC3(CCN(Cc4c[nH]c5cnccc45)CC3)C2)cc1
inactive: growth inhibition [1] 3% | inhibition [2] 17% | inhibition [3] -6% | outcome [5] | outcome [6] | outcome [7] | outcome [8]
active: growth inhibition [4] 101%

NC1CCCN(Cc2ccc(-c3cccc(-c4nc5ccc(F)cc5[nH]4)c3)cc2)C1 (configuration not stated)
inactive: inhibition [3] 1% | outcome [5] | outcome [6] | outcome [7] | outcome [8]
active: growth inhibition [1] 75% | inhibition [2] 54% | growth inhibition [4] 100%

O=C(Nc1cccnc1)c1cc(-c2cccnc2)nc2ccc(Br)cc12
inactive: inhibition [2] 9% | inhibition [3] 1% | outcome [5] | outcome [6] | outcome [7] | outcome [8]
active: growth inhibition [1] 60% | growth inhibition [4] 99%

CC(=O)Nc1ccc(CN2CCC(CNC(=O)c3cc(-c4cccc(C(F)(F)F)c4)cs3)C2)cc1 (configuration not stated)
active: growth inhibition [4] 97%
inactive: growth inhibition [1] 3% | inhibition [2] 24% | inhibition [3] 2% | outcome [5] | outcome [6] | outcome [7] | outcome [8]

Cc1cc2ncn(-c3nccc(NCc4ccc(F)c(C)c4)n3)c2cc1C
inactive: inhibition [2] 10% | inhibition [3] -3% | outcome [5] | outcome [6] | outcome [7] | outcome [8]
active: growth inhibition [1] 82% | growth inhibition [4] 90%

Oc1ccc2[nH]c(-c3cccc(F)c3)nc2c1CN1CCCC1
inactive: growth inhibition [1] 47% | inhibition [2] 0% | inhibition [3] 5% | outcome [5] | outcome [6] | outcome [7] | outcome [8]
active: growth inhibition [4] 100%

COc1ccc2c(-c3ccccc3)noc2c1
active: growth inhibition [4] 98%
inactive: growth inhibition [1] 34% | inhibition [2] -4% | inhibition [3] -2% | outcome [5] | outcome [6] | outcome [7] | outcome [8]

Nc1nc(N)c2c(Oc3cccnc3)cccc2n1
active: inhibition [2] 65% | growth inhibition [4] 93%
inactive: growth inhibition [1] -1% | inhibition [3] 6% | outcome [5] | outcome [6] | outcome [7] | outcome [8]

Cc1ccccc1C1CCN(C2CCC(NC(=O)C3=Cc4cc(Cl)ccc4OC3)CC2)CC1 (configuration not stated)
active: growth inhibition [1] 99% | inhibition [2] 51% | growth inhibition [4] 100%
inactive: inhibition [3] 0% | outcome [5] | outcome [6] | outcome [7] | outcome [8]
